Source: PubChem BioAssay
Gal4-VP16 FLuc: Gal4-VP16 reporter inhibition counter-screen. Potency, µM (titrated, usually from 53.6 µM), for the others: at the highest dose activity, negative = inhibition, hits mostly inhibitors. 310,000 tested, 3.5% active. AID 2546. Drosophila S2 Gal4-VP16 UAS-luciferase, luminescence, 20 h;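 note: Gal4-VP16 expression switched on by copper sulfate through the metallothionein promoter; potency is the fitted concentration of half-maximal effect; % is set by controls: 0 for no effect and ±100 for the full control effect; nearly all actives have a fitted effect of over 50% in size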
SW480 rerep: induces DNA re-replication in SW480 colon adenocarcinoma cells; SW480 DNA re-replication, Hoechst DNA content imaging, 48 h; Potency, µM (titrated, usually from 46.1 µM), for inactives: at the top dose re-replication activation, most hits filed as activators; 340,000 tested, 1.8% active; AID 624297; note: potency is the fitted concentration of half-maximal effect; % of control where 0% means no effect; nearly all actives have a fitted effect of over 55% in size
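Per well, 250 cells were exposed to pinned compound for 48 hr. Nuclear DNA was visualised with Hoechst (40 min, 37 C) and total object intensity recorded by fluorescence scanning.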
MCF10A rereplic: inducers of DNA re-replication in MCF 10A breast cells | 350,000 tested, 2.9% active | Potency, µM (highest dose often 46.1 µM), for inactives: at the highest dose activity, positive = re-replication, usual class: activators | MCF 10A DNA re-replication, Hoechst nuclear intensity, 48 h; note: potency is the fitted concentration of half-maximal effect; % of control where 0% means no effect; nearly all actives have a fitted effect of over 50% in size
IL1B secr inh: inflammasome signaling inhibition, IL-1 beta readout; 360,000 tested, 4.7% active; THP-1 LPS/ATP IL-1B secretion, AlphaLISA, 16 h; stronger effect = lower value; activity change, % at 57.5 µM; in the data active = activity change below about -50%; inconclusive = mostly about -30% to -49%; note: % is set by controls: 0 for no effect and ±100 for the full control effect
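THP-1 cells pretreated 1 hr with compounds (up to 57.5 uM final), then stimulated with LPS (250 ng/mL final) plus ATP (1.25 mM final); secreted IL-1B measured by AlphaLISA after 16 hr, decreased signal indicating inhibition.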
RORgamma inh: inhibitors of mouse ROR gamma transcriptional activity; P51450; Drosophila S2 Gal4-RORgamma UAS-luciferase reporter, 20 h; Potency, µM (top dose mostly 53.6 µM), without a hit: at the top dose activity change, negative = inhibition, actives largely listed as inhibitors; 310,000 tested, 5.4% active; AID 2551; note: potency is the fitted concentration of half-maximal effect; % is set by controls: 0 for no effect and ±100 for the full control effect; nearly all actives have a fitted effect of over 60% in size
Target sequence (P51450 whole entry, looked up, the tested form may be a part): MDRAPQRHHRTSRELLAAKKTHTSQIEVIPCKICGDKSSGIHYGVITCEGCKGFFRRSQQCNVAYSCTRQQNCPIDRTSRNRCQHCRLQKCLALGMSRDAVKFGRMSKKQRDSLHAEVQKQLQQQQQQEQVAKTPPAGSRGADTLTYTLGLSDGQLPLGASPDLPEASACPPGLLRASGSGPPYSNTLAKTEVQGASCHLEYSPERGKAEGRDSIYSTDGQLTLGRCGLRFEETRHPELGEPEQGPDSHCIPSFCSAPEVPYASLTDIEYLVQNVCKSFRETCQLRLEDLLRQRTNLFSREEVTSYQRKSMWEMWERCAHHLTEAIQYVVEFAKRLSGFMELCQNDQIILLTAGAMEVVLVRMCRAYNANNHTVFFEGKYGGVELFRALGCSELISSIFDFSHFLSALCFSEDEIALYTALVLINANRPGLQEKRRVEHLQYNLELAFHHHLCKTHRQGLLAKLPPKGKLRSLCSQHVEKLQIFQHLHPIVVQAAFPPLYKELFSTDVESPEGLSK
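ROR gamma transcriptional activity was tracked as Gal4-UAS luciferase output in stably transfected Drosophila Schneider cells, with compound added 1 hr before 700 uM copper sulfate induction and a 20 hr ambient-temperature incubation.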
* marks the source's active call; other numbers are inactive results; ? = inconclusive; / = no result shown; [ ] = remark or other dose. An excerpt weighted towards active compounds, which were near 11% of everything screened. Unless noted, calls come from the whole dose curve; as a rule, active = well fitted curve in the direction sought with a large enough effect; inconclusive = small, poorly fitted or top-dose-only effect, or another doubt; inactive = no such curve, though single readings can be large; an effect the other way counts as inactive or inconclusive.

SMILES	Gal4-VP16 FLuc	SW480 rerep	MCF10A rereplic	IL1B secr inh	RORgamma inh
C=CCOC(=O)C1=C(C)NC(C)=C(C(=O)OCC=C)C1c1ccc(C)o1	?	-6%	-1%	-77*	?
O=c1[nH]c(/C=C/c2ccccc2OC(F)F)nc2c1cnn2-c1ccccc1	?	?	15µM*	23	?
C=CCNC(=O)c1sc(-c2ccccc2)nc1C	?	?	0%	7	?
CC(=O)O[C@@H]1CC2C(C)(C)C(=O)C=C[C@]2(C)C2CC[C@]3(C)C(=CC[C@H]3C3CO[C@@H](C(C)(C)O)[C@H](O)C3)[C@@]21C (stereo not given in full)	2%	/	/	/	14%
Clc1ccc2oc(-c3cccnc3NCc3ccccc3)nc2c1	0%	?	16µM*	10	-2%
O=C1/C(=C/c2ccccn2)SC(=S)N1Nc1ncc(C(F)(F)F)cc1Cl	/	3%	?	-8	/
O=C(NCCN1C(=O)S/C(=C\c2ccc(Cl)c(Cl)c2)C1=O)c1ccc2c(c1)C(=O)N(Cc1ccncc1)C2=O	?	-2%	16µM*	?	?
S=c1[nH]nc(C2CCCCC2)n1/N=C/c1ccncc1	-14%	1%	?	-15	?
Cc1ccc(NC(=O)c2ccc3c(=O)n4c(nc3c2)CCC4)cc1S(=O)(=O)N(C)C	/	2%	0%	11	/
COCCN(C(=O)CSc1nnc(-c2ccccc2F)o1)c1c(N)n(CC(C)C)c(=O)[nH]c1=O	/	-27%	-5%	-5	/
CC(C)C[C@H](NC(=O)[C@H](Cc1ccccc1)NC(=O)[C@@H]1CCCN1C(=O)[C@H](CC(=O)O)NC(=O)[C@@H]1CCC(=O)N1)C(=O)N[C@@H](CCCN=C(N)N)C(=O)N[C@@H](Cc1ccccc1)C(N)=O	-7%	/	/	/	19%
Cc1sc2nc(SCCN(C)C)n(-c3ccccc3)c(=O)c2c1-c1ccc(F)cc1	1%	18µM*	?	-17	-27%
CC(CN1CCCCC1)NC(=O)c1scnc1-c1ccccc1 (stereo not given)	/	/	/	15	/
CCCN(CCC)CCNC(=O)c1cc2c(-c3ccccc3F)nn(C)c2s1	8%	?	94%	-92*	14%
O=C(N/N=C\c1ccc([N+](=O)[O-])s1)C1COc2ccccc2O1 (stereo not given)	2.8µM*	1%	-8%	-53*	3.5µM*
CCOc1ccc(N2C(=O)S/C(=C\c3ccc(O)c(OCC)c3)C2=O)cc1	-10%	?	16µM*	-53*	9%
O=C(N/N=C\c1ccc([N+](=O)[O-])o1)c1cncc(Br)c1	?	26%	?	-79*	?
CNC(=S)N/N=C/c1ccc(-c2cccc(C(=O)O)c2)o1	?	-77%	4%	19	7.1µM*
CCOC(=O)c1sc(NC(=O)c2ccc(C)s2)cc1C	?	-2%[9.22 µM]	?	?	1.3µM*
CCCCc1nc2cc(C(=O)N3CCCC(OCCC)C3)ccc2o1 (stereo not given)	18%	-7%	-1%	42	16%
O=C(c1cc(-c2ccccc2Cl)nc2ccccc12)N1CCC1	/	-4%	-1%	18	/
Cc1ccc(CSc2nnc(SCC(=O)N/N=C/C=C/c3ccco3)s2)cc1	11µM*	0%	3%	35	7.1µM*
CCN(CC)CCC(=O)N1c2ccccc2Sc2ccc(Cl)cc21	-1%	14µM*	30µM*	-71*	20%
O=c1c2oc3ccccc3c2[nH]c(=S)n1-c1ccccc1	5µM*	-16%	15%	27	?
O=C(CSc1nnc(COc2ccc(Cl)cc2)o1)Nc1ccc(N2CCOCC2)cc1	/	-5%	12%	-6	/
SMILES	Gal4-VP16 FLuc	SW480 rerep	MCF10A rereplic	IL1B secr inh	RORgamma inh
COc1ccc(OC)c(/C=C2\SC(N3CCCC(C)C3)=NC2=O)c1 (stereo not given)	8%	28%	?	-59*	15%
CN(C)CCCN(C(=O)COc1ccc(Cl)cc1)c1nc2cc3c(cc2s1)OCCO3	/	-8%	10%	-94*	/
COc1ccc(-c2nnc(N3CCOCC3)c3ccccc23)cc1	0%	?	5%	/	-5%
C[C@@H]1CN([C@@H](C)CO)C(=O)CCCn2nncc2CO[C@H]1CN(C)Cc1cccnc1	/	/	/	-12	/
COc1ccc(OC)c(-c2csc(NC(=O)COC(=O)c3ccc(NC(=O)CC#N)cc3)n2)c1	/	-3%	3%	-9	/
C=CCN=c1scc(-c2ccco2)n1/N=C/c1ccc(O)c(O)c1O	10µM*	?	26%	-51*	3.2µM*
CCCCc1c(C)nc2cc(-c3ccco3)[nH]n2c1=O	-5%	-3%	1%	-96*	-10%
O=C(CSc1nc2ccccc2c(=O)n1-c1ccccc1)N/N=C/C=C/c1ccccc1[N+](=O)[O-]	8%	14%	4.6µM*	?	11%
C[n+]1c2n(c3ccccc31)N=C(c1ccc(Cl)cc1)CS2	-3%[0.365 µM]	?	14%	-74*	7%
CCC(CO)Nc1ccn2nc(-c3cccc(Cl)c3)cc2n1 (stereo not given)	/	/	/	-4	/
CCC(CO)Oc1cc(NCc2ccc(C)c(C)c2)c2ncn(C(C)C)c2c1 (stereo not given)	/	5.2µM*	15µM*	74	/
C#CCn1c2ccccc2c(=O)n1CCOc1ccccc1OC	/	/	/	6	/
COc1ccccc1NC(=O)COC(=O)c1ccc([N+](=O)[O-])s1	-4%	1%	-14%	0	?
O=C(/C=C/c1cccc2ccccc12)c1ccncc1	8.9µM*	?	12µM*	-82*	-88%
COC(=O)c1cccc(NC(=O)CN2C(=O)C3CCCCC3C2=O)c1 (stereo not given)	/	?	5%	-14	/
Cc1nc2ccccn2c1C(=O)NC1CCCc2ccccc21 (stereo not given)	13µM*	5%	-1%	55	?
Cc1ccc(OCC(=O)N/N=C\c2ccc(-c3cccc(C(=O)O)c3)o2)c(C)c1	-12%	-10%	?	0	22%
CCOc1ccc2nc(N3CCC(C(=O)NCCCN4CCOCC4)CC3)sc2c1	-13%	2%	-4%	-66*	-6%
COc1ccc(-c2csc(NC(=O)C3CC(=O)N(Cc4ccccc4)C3)n2)cc1OC (stereo not given)	-2%	-4%	?	-59*	3%
CCCCCCCCCCCCOCCCN	-4%	-7%	-3%	/	17%
CCOC(=O)C1=C(N)N2C(=O)C(C)SC2=C(C(=O)OCC)C1c1ccccc1 (stereo not given)	13µM*	-1%	-6%	-10	?
O=C(CCC(=O)c1cccs1)Nc1ncccc1O	/	-4%	-4%	6	/
